Each structure is given as a SMILES string. Results filed as inconclusive are left out. Unmarked numbers belong to inactive results. Activity calls are given as the source filed them. Calls follow the shape of the dose curve; as a rule, active = well fitted curve in the direction sought with a large enough effect; inconclusive = small, poorly fitted or top-dose-only effect, or another doubt; inactive = no such curve, though single readings can be large; an effect the other way counts as inactive or inconclusive.

One assay has as its system MCC-26. Description: qHTS assay to identify novel small-molecules to repurpose for Merkel cell carcinoma treatment (AID 1296009). Also: nearly all actives have a fitted effect of over 60% in size. The note with it: MCC and control cell lines, CellTiter-Glo viability, 72 h; series mostly up to 46 µM. The method in brief: (§1)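 CellTiter-Glo luminescence after 72 hr compound exposure at 37 degree celsius gave cell viability. Libraries NPC and MIPE were run as 8- and 11-point dose responses; RLUs normalized to DMSO (negative) and no-cell (cytotoxicity) controls.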

Another assay concerns MKL-1. The assay is described as above. The note with it: MCC and control cell lines, CellTiter-Glo viability, 72 h; series mostly up to 46 µM. An outline of the steps: as §1
Background: In ATP-based viability assays light output follows the ATP content of the culture.

In a further assay the test system is MKL-2. The description is as above. The following applies: MCC and control cell lines, CellTiter-Glo viability, 72 h; series mostly up to 46 µM. An outline of the steps: as §1
A further assay has as its system UISO. Described as above. The note with it: MCC and control cell lines, CellTiter-Glo viability, 72 h; series mostly up to 46 µM. The method in brief:
as §1

In a further assay the test system is WaGa. Described as above. The note with it: MCC and control cell lines, CellTiter-Glo viability, 72 h; series mostly up to 46 µM. An outline of the steps:
as §1

The next assay relates to C33A. Briefly: Primary qHTS to identify gynecologic anti-cancer compounds using libraries of approved drugs and bioactive compounds (AID 1345084). Also: nearly all actives have a fitted effect of over 55% in size. The following applies: Gynecologic cancer cell panel viability, ATPlite luminescence, 48 h; series mostly up to 57.5 µM. An outline of the steps:
(§2)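 Cells, 1,000 per well, plated 16 h, then exposed 48 h at 37 C to compounds. Viability by ATPlite luminescence after 15 min at room temperature.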

Another assay has as its system MCC-13. Description: qHTS assay to identify novel small-molecules to repurpose for Merkel cell carcinoma treatment (AID 1296009). Also: nearly all actives have a fitted effect of over 60% in size. The note with it: MCC and control cell lines, CellTiter-Glo viability, 72 h; series mostly up to 46 µM. The method in brief: as §1
A general note: Quantitative high-throughput screening tests each substance at several concentrations.

The subject of another assay is CAOV3. Briefly: Primary qHTS to identify gynecologic anti-cancer compounds using libraries of approved drugs and bioactive compounds (AID 1345084). Also: nearly all actives have a fitted effect of over 55% in size. The following applies: Gynecologic cancer cell panel viability, ATPlite luminescence, 48 h; series mostly up to 57.5 µM. The method in brief: as §2
Potency is read from the fitted curve at half-maximal effect.

Turning to `CCOC(=O)C(=O)CCc1ccccc1`, the Potency result in the assay on MCC-26, with MKL-1, in the assay on MKL-2, in the assay on UISO, in the assay on WaGa and in the assay with C33A was “inactive” each time.

Take `C=CC[N+]1([C@H]2C[C@H]3[C@@H]4CC[C@H]5C[C@H](OC(C)=O)[C@@H](N6CCCCC6)C[C@]5(C)[C@H]4CC[C@]3(C)[C@H]2OC(=O)CC)CCCCC1`: the Potency result in the assay with MCC-13, in the assay on MKL-1, in the assay with UISO, with WaGa, with C33A and in the assay with CAOV3 was “inactive” throughout.

Turning to `CCCCCCCCCCCCCCCC[n+]1ccccc1`, the Potency is 11.9 µM (active) in the assay on MCC-13; 0.841 µM (active) in the assay on MKL-1; 0.422 µM (active) with MKL-2; 1.68 µM (active) in the assay on UISO; 2.11 µM (active) with WaGa; 17.8 µM (active) in the assay on C33A.

With `CCc1cc(S(=O)(=O)O)c2cc(C(C)C)cccc1-2`, the Potency result in the assay with MCC-13, in the assay with MKL-1, in the assay with MKL-2, in the assay with UISO, in the assay on WaGa and in the assay on C33A was “inactive” in each case. Besides, the Potency result in the assay with CAOV3 is “inactive”.

On to `CO[C@@H]1[C@@H](OC)[C@H](C)[C@@](O)(CC(=O)O)O[C@H]1[C@H](C)[C@H]1O[C@@]2(CC[C@@](C)([C@H]3CC[C@@](C)([C@@H]4O[C@@H]([C@H]5O[C@](C)(O)[C@H](C)C[C@@H]5C)C[C@@H]4OC4C[C@H](OC)[C@@H](OC)[C@H](C)O4)O3)O2)C[C@H](O)[C@H]1C` (stereo partly drawn), for which the Potency with MCC-13 is 2.99 µM (active); in the assay on MKL-1 it was 0.376 µM (active); in the assay on MKL-2, 0.211 µM (active); in the assay with UISO, 0.596 µM (active); in the assay with WaGa, 0.335 µM (active).

`O=C(Oc1ccccc1)c1cccc(C(=O)Oc2ccccc2)c1`: the Potency entry with MCC-13, with MKL-1, in the assay with MKL-2, in the assay on UISO, with WaGa and in the assay with C33A was “inactive” throughout. Further, the Potency result in the assay with CAOV3 is “inactive”.

As for `CC1(C)O[C@@H]2C[C@H]3[C@@H]4CCC5=CC(=O)C=C[C@]5(C)[C@@]4(F)[C@@H](O)C[C@]3(C)[C@]2(C(=O)CO)O1`, the Potency entry with MCC-13, in the assay with MKL-1, in the assay on MKL-2, in the assay on UISO, with WaGa and in the assay on C33A was “inactive” each time. Also, in the assay with CAOV3, the Potency entry was “inactive”.

With `CC(=O)[C@@]1(O)CC[C@H]2[C@@H]3C[C@H](C)C4=CC(=O)CC[C@]4(C)[C@H]3CC[C@@]21C`, the Potency entry with MCC-13, with MKL-1, in the assay with UISO, with WaGa, in the assay with C33A and in the assay on CAOV3 was “inactive” in each case.

Turning to `Nc1ccc2cc3ccc(N)cc3nc2c1`, the Potency with MCC-13 is 13.3 µM (active); in the assay with MKL-1, 4.22 µM (active); in the assay on UISO, 8.41 µM (active); in the assay with WaGa, 2.66 µM (active); in the assay on C33A it was 28.2 µM (active).

Turning to `CO/N=C(/C(=O)N[C@@H]1C(=O)N2C(C(=O)OCOC(=O)C(C)(C)C)=C(C)CS[C@H]12)c1csc(N)n1`, the Potency result with MCC-13, in the assay with MKL-1, in the assay on UISO, in the assay on C33A and with CAOV3 was “inactive” each time.

`CCCCCCCCCCCCCCCC[N+](C)(C)Cc1ccccc1`: the Potency was 29.9 µM (active) in the assay on MCC-26; 5.96 µM (active) with MKL-1; 0.335 µM (active) with MKL-2; 4.22 µM (active) in the assay on UISO; 28.2 µM (active) with C33A; 20 µM (active) with CAOV3.

As for `O=[N+]([O-])c1cncn1CCN1CCOCC1`, the Potency result with MCC-13, in the assay with MKL-1, in the assay with MKL-2, in the assay with UISO, in the assay on WaGa and with C33A was “inactive” throughout.

For `O=C1NCCN1CCN1CCC(c2cn(-c3ccc(F)cc3)c3ccc(Cl)cc23)CC1`, the Potency is 21.1 µM (active) with MCC-26; 8.41 µM (active) in the assay on MKL-1; 2.99 µM (active) with MKL-2; 10.6 µM (active) in the assay on WaGa; 20 µM (active) with C33A.

As for `CCOC(=O)C1=C(C)NC(C)=C(C(=O)OCC)C1c1ccccc1/C=C/C(=O)OC(C)(C)C`, in the assay on MCC-26, the Potency entry is “inactive”. In addition, the Potency is 26.6 µM (active) with MKL-1, 21.1 µM (active) with MKL-2, 26.6 µM (active) in the assay with UISO and 23.7 µM (active) in the assay with WaGa.

For `CC(C)=CCNc1ncnc2c1ncn2[C@@H]1O[C@H](CO)[C@@H](O)[C@H]1O`, the Potency with MCC-13 was 8.41 µM (active); in the assay with MKL-1, 1.68 µM (active); in the assay with MKL-2, 0.944 µM (active); in the assay on UISO, 1.88 µM (active); in the assay on WaGa it was 2.99 µM (active); with C33A, 12.6 µM (active). In addition, the Potency with CAOV3 was 7.94 µM (active).

With `O=C(O)Cc1ccc(OCCNC[C@H](O)c2ccccc2)cc1`, the Potency entry in the assay on MCC-13, in the assay with C33A and in the assay on CAOV3 was “inactive” each time.

With `[O-][n+]1cccc(/C(Cl)=N/OC[C@@H](O)CN2CCCCC2)c1`, the Potency result with MCC-13, in the assay with MKL-1, in the assay on MKL-2, in the assay with UISO, with WaGa and with C33A was “inactive” each time. The Potency entry in the assay on CAOV3 is “inactive”.

As to `COc1c(C)c2c(c(O)c1C/C=C(\C)CCC(=O)OCCN1CCOCC1)C(=O)OC2`, the Potency in the assay on MCC-13 is 0.944 µM (active). Besides, the Potency entry in the assay on MKL-1, in the assay on MKL-2 and with WaGa was “inactive” throughout.

For `C=C(C)C(=O)OCC(O)CO` (stereo not drawn), the Potency result in the assay on MCC-13, in the assay with MKL-1, with MKL-2, in the assay with UISO, with WaGa and in the assay on C33A was “inactive” each time. Moreover, the Potency entry in the assay with CAOV3 was “inactive”.

On to `CSc1ccc(/C=C2/C(C)=C(CC(=O)O)c3cc(F)ccc32)cc1`, for which the Potency result with MCC-13, in the assay with MKL-1, in the assay with MKL-2, in the assay with UISO, in the assay with WaGa and in the assay on C33A was “inactive” each time. Moreover, the Potency result in the assay on CAOV3 was “inactive”.

As to `CC(C)(C)C(O)/C=C/c1ccc2c(c1)OCO2` (stereo not drawn), the Potency entry in the assay with MCC-13, in the assay with MKL-1, in the assay on MKL-2, with UISO, in the assay on WaGa and with C33A was “inactive” each time. Moreover, the Potency entry with CAOV3 is “inactive”.

Regarding `COC(=O)[C@H]1[C@H]2C[C@@H]3c4[nH]c5cc(OC)ccc5c4CCN3C[C@H]2C[C@@H](OC(=O)/C=C/c2ccc(O)c(OC)c2)[C@@H]1OC`, the Potency result with MCC-13 and with C33A was “inactive” throughout.

With `C/C(=C1\CCOC(=O)S1)N(C=O)Cc1cnc(C)nc1N`, the Potency entry in the assay with MCC-13, in the assay on MKL-1, in the assay on MKL-2, in the assay on UISO, in the assay with WaGa and with C33A was “inactive” in each case. Moreover, the Potency result in the assay with CAOV3 was “inactive”.

Turning to `COc1ccc2c(c1)c(CC(=O)OC/C=C(\C)CC/C=C(\C)CCC=C(C)C)c(C)n2C(=O)c1ccc(Cl)cc1`, the Potency entry in the assay with MCC-13, in the assay with MKL-1, in the assay with UISO, in the assay with C33A and with CAOV3 was “inactive” throughout.

The record behind these values is PubChem BioAssay (NCATS).
